# Test results from PMC8384837, “Expanding the binding specificity for RNA recognition by a PUF domain”.
# What was measured:
# Test in all cases: yeast three-hybrid, YBZ-1, SC-Leu-His + 0.5 mM 3-AT, 4 days
# Conditions in all cases: tags: N-Gal4 AD-HA kept; label: inside an RPR1-promoter hybrid RNA with tandem MS2 sites; ssRNA
# PUM1 PUF domain R3-YRW = PUM1 PUF domain R3-YRW (Homo sapiens, UniProt Q14671 828-1176, C935Y;Q939W)
# How it was run: (§1)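 The interaction score is the log change in how often each variant appears, from input to selection. Frequencies came from PCR-amplified, Illumina-sequenced repeat regions of Pumilio-1 PUF domain libraries grown in strain YBZ-1 (LexA–MS2 coat fusion, HIS3 reporter) alongside matching RNA elements. Input plates were SC-Leu and selection plates were SC-Leu-His + 0.5 mM 3-AT, each for four days, and the log2 calculation used a pseudocount of 1 where a variant was absent.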
# PUM1 PUF domain R5-LYR = PUM1 PUF domain R5-LYR (Homo sapiens, UniProt Q14671 828-1176, C1007L;R1008Y;Q1011R)
# How it was run: as §1
# PUM1 PUF domain R5-DFS = PUM1 PUF domain R5-DFS (Homo sapiens, UniProt Q14671 828-1176, C1007D;R1008F;Q1011S)
# How it was run: as §1
# PUM1 PUF domain R1-KWS = PUM1 PUF domain R1-KWS (Homo sapiens, UniProt Q14671 828-1176, S863K;R864W;Q867S)
# How it was run: as §1
# PUM1 PUF domain R2-SIP = PUM1 PUF domain R2-SIP (Homo sapiens, UniProt Q14671 828-1176, N899S;Y900I;Q903P)
# How it was run: as §1
# PUM1 PUF domain R2-RRA = PUM1 PUF domain R2-RRA (Homo sapiens, UniProt Q14671 828-1176, N899R;Y900R;Q903A)
# How it was run: as §1
# PUM1 PUF domain R4-PWQ = PUM1 PUF domain R4-PWQ (Homo sapiens, UniProt Q14671 828-1176, N971P;H972W)
# How it was run: as §1
# PUM1 PUF domain R4-FNG = PUM1 PUF domain R4-FNG (Homo sapiens, UniProt Q14671 828-1176, N971F;H972N;Q975G)
# How it was run: as §1
# PUM1 PUF domain R4-RHI = PUM1 PUF domain R4-RHI (Homo sapiens, UniProt Q14671 828-1176, N971R;Q975I)
# How it was run: as §1
# PUM1 PUF domain R1-KAN = PUM1 PUF domain R1-KAN (Homo sapiens, UniProt Q14671 828-1176, S863K;R864A;Q867N)
# How it was run: as §1
# PUM1 PUF domain R3-TRT = PUM1 PUF domain R3-TRT (Homo sapiens, UniProt Q14671 828-1176, C935T;Q939T)
# How it was run: as §1
# PUM1 PUF domain R3-LFE = PUM1 PUF domain R3-LFE (Homo sapiens, UniProt Q14671 828-1176, C935L;R936F;Q939E)
# How it was run: as §1
# PUM1 PUF domain R3-RQS = PUM1 PUF domain R3-RQS (Homo sapiens, UniProt Q14671 828-1176, C935R;R936Q;Q939S)
# How it was run: as §1
# PUM1 PUF domain R1-RKL = PUM1 PUF domain R1-RKL (Homo sapiens, UniProt Q14671 828-1176, S863R;R864K;Q867L)
# How it was run: as §1
# PUM1 PUF domain R1-KTQ = PUM1 PUF domain R1-KTQ (Homo sapiens, UniProt Q14671 828-1176, S863K;R864T)
# How it was run: as §1
# PUM1 PUF domain R5-SVV = PUM1 PUF domain R5-SVV (Homo sapiens, UniProt Q14671 828-1176, C1007S;R1008V;Q1011V)
# How it was run: as §1
# PUM1 PUF domain R6-WHR = target: T1, PUM1 PUF domain R6-WHR (Homo sapiens, UniProt Q14671 828-1176, N1043W;Y1044H;Q1047R)
# T1 sequence: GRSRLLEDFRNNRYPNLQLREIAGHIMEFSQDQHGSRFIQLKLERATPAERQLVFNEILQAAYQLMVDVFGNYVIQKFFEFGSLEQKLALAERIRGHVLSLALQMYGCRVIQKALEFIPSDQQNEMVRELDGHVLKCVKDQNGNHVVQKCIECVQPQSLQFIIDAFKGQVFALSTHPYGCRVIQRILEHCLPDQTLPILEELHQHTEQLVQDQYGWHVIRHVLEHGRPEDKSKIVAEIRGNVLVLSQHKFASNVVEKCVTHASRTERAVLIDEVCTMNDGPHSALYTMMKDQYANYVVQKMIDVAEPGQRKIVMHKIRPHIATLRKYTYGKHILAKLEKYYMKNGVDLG
# How it was run: as §1
# PUM1 PUF domain R3-CRI = PUM1 PUF domain R3-CRI (Homo sapiens, UniProt Q14671 828-1176, Q939I)
# How it was run: as §1
# PUM1 PUF domain R4-DWT = PUM1 PUF domain R4-DWT (Homo sapiens, UniProt Q14671 828-1176, N971D;H972W;Q975T)
# How it was run: as §1
# PUM1 PUF domain R3-API = PUM1 PUF domain R3-API (Homo sapiens, UniProt Q14671 828-1176, C935A;R936P;Q939I)
# How it was run: as §1
sequence,measurement,setting,value
GGCUAGAACUAGUGGAUCCCCCGGCGCCCGGCGGCUCGAGCCCGGGUAAGUGUAAGUAGUCUGCAUGCCGCCGGGCGCCAUGCCUGCAGGUCGACUCUAGAAAACAUG,binding signal,PUM1 PUF domain R3-YRW,4.4 log2 enrichment (interaction score)
GGCUAGAACUAGUGGAUCCCCCGGCGCCCGGCGGCUCGAGCCCGGGUAAGUGUUAAUAGUCUGCAUGCCGCCGGGCGCCAUGCCUGCAGGUCGACUCUAGAAAACAUG,binding signal,PUM1 PUF domain R5-LYR,3.43 log2 enrichment (interaction score)
same,binding signal,PUM1 PUF domain R5-DFS,5.63 log2 enrichment (interaction score)
GGCUAGAACUAGUGGAUCCCCCGGCGCCCGGCGGCUCGAGCCCGGGUAAGUGUAAAUCGUCUGCAUGCCGCCGGGCGCCAUGCCUGCAGGUCGACUCUAGAAAACAUG,binding signal,PUM1 PUF domain R1-KWS,3.87 log2 enrichment (interaction score)
GGCUAGAACUAGUGGAUCCCCCGGCGCCCGGCGGCUCGAGCCCGGGUAAGUGUAAAGAGUCUGCAUGCCGCCGGGCGCCAUGCCUGCAGGUCGACUCUAGAAAACAUG,binding signal,PUM1 PUF domain R2-SIP,3.71 log2 enrichment (interaction score)
same,binding signal,PUM1 PUF domain R2-RRA,2.69 log2 enrichment (interaction score)
GGCUAGAACUAGUGGAUCCCCCGGCGCCCGGCGGCUCGAGCCCGGGUAAGUGUAUAUAGUCUGCAUGCCGCCGGGCGCCAUGCCUGCAGGUCGACUCUAGAAAACAUG,binding signal,PUM1 PUF domain R4-PWQ,5.05 log2 enrichment (interaction score)
same,binding signal,PUM1 PUF domain R4-FNG,4.34 log2 enrichment (interaction score)
same,binding signal,PUM1 PUF domain R4-RHI,3.1 log2 enrichment (interaction score)
GGCUAGAACUAGUGGAUCCCCCGGCGCCCGGCGGCUCGAGCCCGGGUAAGUGUAAAUGGUCUGCAUGCCGCCGGGCGCCAUGCCUGCAGGUCGACUCUAGAAAACAUG,binding signal,PUM1 PUF domain R1-KAN,2.46 log2 enrichment (interaction score)
GGCUAGAACUAGUGGAUCCCCCGGCGCCCGGCGGCUCGAGCCCGGGUAAGUGUAAUUAGUCUGCAUGCCGCCGGGCGCCAUGCCUGCAGGUCGACUCUAGAAAACAUG,binding signal,PUM1 PUF domain R3-TRT,1.8 log2 enrichment (interaction score)
same,binding signal,PUM1 PUF domain R3-LFE,1.57 log2 enrichment (interaction score)
same,binding signal,PUM1 PUF domain R3-RQS,4.09 log2 enrichment (interaction score)
GGCUAGAACUAGUGGAUCCCCCGGCGCCCGGCGGCUCGAGCCCGGGUAAGUGUAAAUUGUCUGCAUGCCGCCGGGCGCCAUGCCUGCAGGUCGACUCUAGAAAACAUG,binding signal,PUM1 PUF domain R1-RKL,2.52 log2 enrichment (interaction score)
same,binding signal,PUM1 PUF domain R1-KWS,3.62 log2 enrichment (interaction score)
same,binding signal,PUM1 PUF domain R1-KTQ,5.82 log2 enrichment (interaction score)
GGCUAGAACUAGUGGAUCCCCCGGCGCCCGGCGGCUCGAGCCCGGGUAAGUGUGAAUAGUCUGCAUGCCGCCGGGCGCCAUGCCUGCAGGUCGACUCUAGAAAACAUG,binding signal,PUM1 PUF domain R5-LYR,0.51 log2 enrichment (interaction score)
same,binding signal,PUM1 PUF domain R5-SVV,3.44 log2 enrichment (interaction score)
GGCUAGAACUAGUGGAUCCCCCGGCGCCCGGCGGCUCGAGCCCGGGUAAGUGUAAAUAGUCUGCAUGCCGCCGGGCGCCAUGCCUGCAGGUCGACUCUAGAAAACAUG,binding signal,PUM1 PUF domain R6-WHR,3.96 log2 enrichment (interaction score)
same,binding signal,PUM1 PUF domain R5-LYR,4.43 log2 enrichment (interaction score)
same,binding signal,PUM1 PUF domain R5-SVV,0.43 log2 enrichment (interaction score)
same,binding signal,PUM1 PUF domain R3-CRI,3.93 log2 enrichment (interaction score)
same,binding signal,PUM1 PUF domain R3-TRT,4.01 log2 enrichment (interaction score)
same,binding signal,PUM1 PUF domain R4-DWT,6.18 log2 enrichment (interaction score)
same,binding signal,PUM1 PUF domain R3-LFE,3.02 log2 enrichment (interaction score)
same,binding signal,PUM1 PUF domain R3-API,3.13 log2 enrichment (interaction score)
GGCUAGAACUAGUGGAUCCCCCGGCGCCCGGCGGCUCGAGCCCGGGUAAGUGUCAAUAGUCUGCAUGCCGCCGGGCGCCAUGCCUGCAGGUCGACUCUAGAAAACAUG,binding signal,PUM1 PUF domain R5-LYR,3.17 log2 enrichment (interaction score)
